The source of these data is publication PMC11062922 (Nature Chemical Biology, 2023).

Like-named read-outs stand apart in the source and are kept apart here.

What all share (set-up): species or system human, MV4-11 + K-562 + COLO205 + SK-N-BE2 + OVCAR-8
One experiment relates to ADRBK1. The conditions noted are these: read-out: apparent Kd, n = 1.
The next experiment has as its system CDK4. The conditions noted are these: read-out: apparent Kd; compound concentrations:100 nM and 1000 nM (sheet 'Samples'); n = 1.
The subject of a further experiment is CDK6. The conditions noted are these: read-out: apparent Kd; compound concentrations:100 nM and 1000 nM (sheet 'Samples'); n = 1.
The test system of a further experiment is MAP2K2. The conditions noted are these: read-out: apparent Kd; compound concentrations:100 nM and 1000 nM (sheet 'Samples'); n = 1.
A further experiment relates to MAPK14. The conditions noted are these: read-out: apparent Kd; compound concentrations:100 nM and 1000 nM (sheet 'Samples'); n = 1.
The subject of another experiment is MAPKAPK2. The conditions noted are these: read-out: apparent Kd; compound concentrations:100 nM and 1000 nM (sheet 'Samples'); n = 1.
The subject of the next experiment is NQO2. The conditions noted are these: read-out: apparent Kd; compound concentrations:100 nM and 1000 nM (sheet 'Samples'); n = 1.
For another experiment, the system named is PRKCZ. The conditions noted are these: read-out: apparent Kd; compound concentrations:100 nM and 1000 nM (sheet 'Samples'); n = 1.
A further experiment concerns TP53RK. The conditions noted are these: read-out: apparent Kd; compound concentrations:100 nM and 1000 nM (sheet 'Samples'); n = 1.
Another experiment concerns CLK3. The conditions noted are these: read-out: apparent Kd; compound concentrations: 100 nM and 1000 nM (sheet 'Samples'), CATDS: 0.62903265036008305; n = 1.
The next experiment has as its system ERBB3. The conditions noted are these: read-out: apparent Kd; compound concentrations:100 nM and 1000 nM (sheet 'Samples'); n = 1.
For another experiment, the system named is RIOK2. The conditions noted are these: read-out: apparent Kd; compound concentrations:100 nM and 1000 nM (sheet 'Samples'); n = 1.
For another experiment, the system named is AURKB. The conditions noted are these: read-out: apparent Kd; compound concentrations: 100 nM and 1000 nM (sheet 'Samples'), CATDS: 4.53976270719329E-2; n = 1.
Another experiment has as its system CDC42BPA. The conditions noted are these: read-out: apparent Kd; compound concentrations: 100 nM and 1000 nM (sheet 'Samples'), CATDS: 4.6703340399090902E-2; n = 1.
The next experiment has as its system CDC42BPB. The conditions noted are these: read-out: apparent Kd; compound concentrations: 100 nM and 1000 nM (sheet 'Samples'), CATDS: 8.1718607262500007E-2; n = 1.
A further experiment has as its system CDC42BPG. The conditions noted are these: read-out: apparent Kd; compound concentrations: 100 nM and 1000 nM (sheet 'Samples'), CATDS: 0.122976821527932; n = 1.
Another experiment concerns MELK. The conditions noted are these: read-out: apparent Kd; compound concentrations: 100 nM and 1000 nM (sheet 'Samples'), CATDS: 4.0337872556692203E-2; n = 1.
The subject of the next experiment is PKN1. The conditions noted are these: read-out: apparent Kd; compound concentrations: 100 nM and 1000 nM (sheet 'Samples'), CATDS: 5.5828153237378199E-2; n = 1.
A further experiment has as its system PRKACA. The conditions noted are these: read-out: apparent Kd; compound concentrations: 100 nM and 1000 nM (sheet 'Samples'), CATDS: 0.15364930572584601; n = 1.
The next experiment concerns PRKACB. The conditions noted are these: read-out: apparent Kd; compound concentrations: 100 nM and 1000 nM (sheet 'Samples'), CATDS: 8.6308392593060404E-2; n = 1.
The test system of another experiment is PRKG1. The conditions noted are these: read-out: apparent Kd; compound concentrations: 100 nM and 1000 nM (sheet 'Samples'), CATDS: 0.45709294819491503; n = 1.
The test system of the next experiment is PRKX;PRKY. The conditions noted are these: read-out: apparent Kd; compound concentrations: 100 nM and 1000 nM (sheet 'Samples'), CATDS: 6.11631694313804E-2; n = 1.
A further experiment has as its system ROCK1. The conditions noted are these: read-out: apparent Kd; compound concentrations: 100 nM and 1000 nM (sheet 'Samples'), CATDS: 0.130780563846252; n = 1.
The subject of the next experiment is ROCK2. The conditions noted are these: read-out: apparent Kd; compound concentrations: 100 nM and 1000 nM (sheet 'Samples'), CATDS: 0.120469396164387; n = 1.
The next experiment concerns RPS6KA5. The conditions noted are these: read-out: apparent Kd; compound concentrations: 100 nM and 1000 nM (sheet 'Samples'), CATDS: 4.3322192000587102E-2; n = 1.
A further experiment relates to RPS6KB1. The conditions noted are these: read-out: apparent Kd; compound concentrations: 100 nM and 1000 nM (sheet 'Samples'), CATDS: 4.8981649950923703E-2; n = 1.
The subject of the next experiment is ADK. The conditions noted are these: read-out: apparent Kd; compound concentrations: 100 nM and 1000 nM (sheet 'Samples'), CATDS: 1; n = 1.
Another experiment concerns ADCK5. The conditions noted are these: read-out: apparent Kd; compound concentrations:100 nM and 1000 nM (sheet 'Samples'); n = 1.
The subject of a further experiment is AKT2. The conditions noted are these: read-out: apparent Kd; compound concentrations:100 nM and 1000 nM (sheet 'Samples'); n = 1.
For the next experiment, the system named is DDR1. The conditions noted are these: read-out: apparent Kd; compound concentrations:100 nM and 1000 nM (sheet 'Samples'); n = 1.
In the next experiment the test system is NNT. The conditions noted are these: read-out: apparent Kd; compound concentrations:100 nM and 1000 nM (sheet 'Samples'); n = 1.
A further experiment has as its system NQO1. The conditions noted are these: read-out: apparent Kd; compound concentrations:100 nM and 1000 nM (sheet 'Samples'); n = 1.
The next experiment relates to STK26. The conditions noted are these: read-out: apparent Kd; compound concentrations:100 nM and 1000 nM (sheet 'Samples'); n = 1.
Where [1] appears, read: compound concentrations:100 nM and 1000 nM (sheet 'Samples').

Turning to `Cc1ccccc1-c1cc(-c2c[nH]nc2-c2ccccn2)ccn1` [GW680061X], the potency estimated from few doses was 2140 nM with ADRBK1 (setting [1]); 1890 nM in the experiment on CDK4; 1960 nM in the experiment on CDK6; 2250 nM with MAP2K2; 993 nM in the experiment with MAPK14; 470 nM in the experiment with MAPKAPK2. Also, the potency estimated from few doses is 1210 nM with NQO2, 2260 nM in the experiment on PRKCZ and 2160 nM with TP53RK.

On to `COc1ccc2cc(-c3nc(-c4ccccc4C(C)C)[nH]c3-c3ccncc3)ccc2c1` [SB-660566], for which the potency estimated from few doses is 2070 nM in the experiment on ADRBK1 (compound concentrations: 100 nM and 1000 nM (sheet 'Samples'), CATDS: 0.41489344635778702); 865 nM in the experiment with CLK3.

As to `CCc1cc(Nc2nccc(-c3c(-c4ccc(OC)c(C(=O)Nc5c(F)cccc5F)c4)nc4ccccn34)n2)c(OC)cc1N1CCC(N2CCN(S(C)(=O)=O)CC2)CC1` [GSK1904529], the potency estimated from few doses is 2030 nM in the experiment with ADRBK1 (setting [1]), 2370 nM in the experiment with CDK6, 1360 nM in the experiment on ERBB3 and 2220 nM in the experiment with RIOK2.

Regarding `CCNCC(Cc1ccccc1)NC(=O)c1cc(Br)c(-c2ccnc3[nH]ccc23)s1.CCNCC(Cc1ccccc1)NC(=O)c1cc(Br)c(-c2ccnc3[nH]ccc23)s1.Cl.Cl` (stereo not shown) [GSK1383280A], the potency estimated from few doses in the experiment with ADRBK1 (compound concentrations: 100 nM and 1000 nM (sheet 'Samples'), CATDS: 4.4620595418211097E-2) is 971 nM; with AURKB, 888 nM; in the experiment with CDC42BPA it was 771 nM; in the experiment with CDC42BPB, 103 nM; in the experiment with CDC42BPG, 38.1 nM; in the experiment on MELK, 1780 nM. Also, the potency estimated from few doses is 359 nM in the experiment on PKN1; 24.4 nM in the experiment with PRKACA; 88.6 nM in the experiment with PRKACB; 4.21 nM with PRKG1; 256 nM in the experiment with PRKX;PRKY; 33.5 nM with ROCK1. In addition, the potency estimated from few doses in the experiment on ROCK2 is 39.8 nM; in the experiment with RPS6KA5 it was 1140 nM; in the experiment on RPS6KB1, 617 nM.

For the compound `O=C(Nc1n[nH]c2nc(-c3ccco3)c(Br)cc12)C1CC1` [SB-739452], in the experiment with ADK, the potency estimated from few doses is 1720 nM.

In the case of `COC(=O)Nc1nc2ccc(Oc3ccc(NC(=O)Nc4cc(C(F)(F)F)ccc4F)cc3)cc2n1C.Cl` [GW692089A], the potency estimated from few doses is 1770 nM in the experiment on ADCK5; 1500 nM in the experiment with ADRBK1 (setting [1]); 2410 nM in the experiment with AKT2; 2200 nM in the experiment on CDK4; 2300 nM with CDK6; 1030 nM with DDR1. Besides, the potency estimated from few doses with MAP2K2 was 2020 nM; with NNT, 1910 nM; in the experiment on NQO1, 1810 nM; with RIOK2 it was 2170 nM; in the experiment with STK26, 1760 nM; in the experiment on TP53RK, 1400 nM.
